Measurements: PubChem BioAssay AID624442 (Broad Institute, 2012)

Assay: reactive oxygen species induction in U2OS, dose response, U2OS cells, fluorescence, dry powder, set 2 (AID 624442)
Conditions: U2OS ROS induction, H2DCF-DA fluorescence, stronger effect = higher value; at 38 µM unless noted;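 active means activation curve reaches 40% at a concentration no higher than the top valid dose tested; inactive means signal falling instead of rising, plus the rest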

Max activation, inactive:
O=C(Nc1nc(SCc2ccccc2)ns1)C1CCC1 30.8%
Cc1ccccc1CSc1nnc(N)s1 16.2% [at 19.5 µM]
Cc1cccc(CSc2nsc(N)n2)c1 24.3% [at 19.5 µM]
Nc1nc(SCc2ccc(F)cc2)ns1 15.9% [at 1.2 µM]
Nc1nc(S(=O)(=O)Cc2ccccc2)ns1 18.5% [at 0.6 µM]
Cc1ccccc1CSc1n[nH]c(N)n1 25.1% [at 1.2 µM]
O=C(Nc1nc(SCc2ccccc2)ns1)C1CC=CCC1 (configuration not stated) 65.2%
Nc1nc(SCc2ccc(Cl)cc2Cl)ns1 32.3% [at 0.3 µM]
Cc1ccccc1CSc1nsc(N)n1 27.9% [at 19.5 µM]
Nc1nc(SCc2ccccc2Cl)ns1 17.6% [at 5 µM]
O=C(Nc1ccccc1)Nc1nc(SCc2ccccc2)ns1 11.1%
Nc1nc(SCc2ccccc2)ns1 14.6% [at 5 µM]
